Results published in PubChem BioAssay (NCI).
Compounds without any hit were thinned out: in the full panel of roughly 79,000, 15% have a hit. Unmarked numbers belong to inactive results. The source made the active and inactive calls. Cut-off read from the data, not from the text of the source: active = growth inhibition above about 70%; inactive = the rest.

Assay: NCI Yeast Anticancer Drug Screen. Data for the rad50 strain (AID 155);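 note: 0% = growth of vehicle-only cultures of the same strain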
Settings: S. cerevisiae rad50 strain growth inhibition; at 50.0 µM; active compounds read high
Summary of the method: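 Vehicle-treated cultures provide the reference for the growth inhibition reported for compound-exposed, repair-deficient yeast.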

Which growth inhibition does the source give for `O=[N+]([O-])c1cccc(/C=C/C=C/c2ccc(Cl)c(Cl)c2)c1` here?
Its growth inhibition is 7.65%.

With `COC1/C=C\OC2(C)Oc3c(C)c(O)c4c(O)c(c5[nH]cnc5c4c3C2=O)NC(=O)/C(C)=C\C=C\C(C)C(O)C(C)C(O)C(C)C(OC(C)=O)C1C` (stereo not given) as the compound, how does the growth inhibition read?
Its growth inhibition is 12.1%.

Which growth inhibition does the source give for `COc1cc(/C=C/C=C2\CC(C)C/C(=C\C=C\c3ccc(O)c(OC)c3)C2=O)ccc1O` (stereo not given) here?
The growth inhibition was 9%.

Which growth inhibition does the source give for `Cc1cccc(C)c1NC(=O)CCC(=O)NC(N)=NC#N` here?
Its growth inhibition is -33.1%.

For `CCCc1nc2ccccc2c(=O)n1/N=C/c1ccc(Cl)cc1`, which growth inhibition is on record?
Its growth inhibition is 0.5%.

For `C=CCN(CC=C)C(=O)C(=C)C`, which growth inhibition is on record?
The growth inhibition was 3.3%.

Which growth inhibition does the source give for `O=C(Cc1nc(-c2ccccc2)cc(=O)n1-c1ccccc1Cl)c1ccncc1` here?
Its growth inhibition is 32.4%.

Which growth inhibition does the source give for `COc1ccc(/C=N/NC(=O)CCCCCCCCC(=O)N/N=C/c2ccc(OC)c(OC)c2)cc1OC` here?
Its growth inhibition is -26.4%.

With `CCC(CC)=C(c1ccc(C)cc1)c1ccc(C)cc1` as the compound, how does the growth inhibition read?
Its growth inhibition is -25.2%.

Which growth inhibition does the source give for `CN(C)/C=C/c1ccnc2c1C(=O)c1ccccc1C2=O` here?
The growth inhibition was 83.7% (active).

Which growth inhibition does the source give for `CCN1C(=O)c2ccccc2C1=O` here?
The growth inhibition was 11.8%.

For `CN(C(=O)c1ccccc1)C1CCCC(=O)CC1` (stereo not given), which growth inhibition is on record?
The growth inhibition was -2.35%.

For `COc1ccc(C(CCOS(=O)(=O)c2ccc(Br)cc2)(c2ccc(OC)cc2)c2ccc(OC)cc2)cc1`, which growth inhibition is on record?
The growth inhibition was 0.9%.

Which growth inhibition does the source give for `O=C(O)c1cc(C(=O)Nc2cccc3ccccc23)c(C(=O)O)cc1C(=O)Nc1cccc2ccccc12` here?
Its growth inhibition is 14.6%.

With `C(=NCCSSCCN=Cc1ccccc1)c1ccccc1` as the compound, how does the growth inhibition read?
The growth inhibition was 12.1%.

With `COC1=C(C(C2=C(OC)CC(C)(C)CC2=O)c2ccc3c(c2)OCO3)C(=O)CC(C)(C)C1` as the compound, how does the growth inhibition read?
The growth inhibition was 31.6%.

For `Nc1nc2ccccc2[nH]1`, which growth inhibition is on record?
The growth inhibition was 2.2%.

Which growth inhibition does the source give for `O=C(c1cccc(C(F)(F)F)c1)c1ccccc1Cc1ccccc1` here?
Its growth inhibition is 3.85%.

With `Cc1ccc(-c2cc(=O)c3cc(C)c(C)c(C(=O)O)c3o2)cc1C` as the compound, how does the growth inhibition read?
Its growth inhibition is 11.6%.

Which growth inhibition does the source give for `Cc1[nH]n(-c2ccccc2)c(=S)c1C(=O)c1ccccc1` here?
Its growth inhibition is -11.7%.

With `O=C(O)c1ccccc1C(=O)Cc1ccccc1` as the compound, how does the growth inhibition read?
Its growth inhibition is -14.7%.

For `COc1ccc2c3c(ccc2c1)C1CC(=O)CC1CC3` (stereo not given), which growth inhibition is on record?
The growth inhibition was 30.6%.

For `NS(=O)(=O)c1ccc(NC(=O)CCl)cc1`, which growth inhibition is on record?
The growth inhibition was 6.5%.

For `Cc1nc(Nc2ccccc2Cl)sc1C(=O)CC(=O)C(N)=O`, which growth inhibition is on record?
Its growth inhibition is 37.1%.

For `CC1(COC(=O)C2(C)CO2)CO1` (stereo not given), which growth inhibition is on record?
Its growth inhibition is 28.2%.

With `CC1(C)[C@@H]2C[C@H]1C(Cc1cccc(C[C@H]3c4cc(-c5ccccn5)ncc4[C@H]4C[C@@H]3C4(C)C)c1)c1cc(-c3ccccn3)ncc12` (stereo not given in full) as the compound, how does the growth inhibition read?
Its growth inhibition is -2.2%.

For `C/C(=N\O)c1ccc2[nH]c(C)cc(=O)c2c1`, which growth inhibition is on record?
Its growth inhibition is 2.95%.

For `O=C(O)c1ccccc1CC(C(=O)O)C(=O)O`, which growth inhibition is on record?
Its growth inhibition is 14.8%.

With `COc1ccc2c(c1)c(CO)c(CO)c[n+]2[O-]` as the compound, how does the growth inhibition read?
The growth inhibition was 11.7%.

For `CC(C)CCCC(C)C1CCC2C3CCC4Cc5c(c6ccccc6n5C)CC4(C)C3CCC12C` (stereo not given), which growth inhibition is on record?
The growth inhibition was -13.2%.

Which growth inhibition does the source give for `C=CCc1cc(C(Cc2ccccc2)NC(C)C)cc(OCc2ccccc2)c1OCc1ccccc1` (stereo not given) here?
Its growth inhibition is 10.1%.

For `CN(C)CCSC(CO)c1ccccc1` (stereo not given), which growth inhibition is on record?
The growth inhibition was -12.7%.

For `CCc1nc2c([nH]1)c(=O)n(C)c(=O)n2C`, which growth inhibition is on record?
The growth inhibition was 35%.

Which growth inhibition does the source give for `O=C1CCC(C(=O)O)N1` (stereo not given) here?
The growth inhibition was -9.2%.

With `CC(=O)NNC(=S)/N=C\c1c(O)[nH]c(=O)[nH]c1=O` as the compound, how does the growth inhibition read?
The growth inhibition was -23.1%.

Which growth inhibition does the source give for `O=c1c2cc([N+](=O)[O-])ccc2n2n1CCCC2` here?
The growth inhibition was 15.1%.

With `CCOC(=O)CNC(=O)C(Cc1ccccc1)NC(=O)CNC(=O)OCc1ccccc1` (stereo not given) as the compound, how does the growth inhibition read?
Its growth inhibition is 22.4%.

With `Cc1ccc(C)c2c1C(=O)c1ccccc1C2(O)C#Cc1ccccc1` (stereo not given) as the compound, how does the growth inhibition read?
The growth inhibition was 27.6%.

With `O=C1NC2(c3ccccc3)CCCCC2O1` (stereo not given) as the compound, how does the growth inhibition read?
The growth inhibition was -4.95%.

With `CC1OC1P(=O)(O)O` (stereo not given) as the compound, how does the growth inhibition read?
The growth inhibition was 16.6%.
